The values below come from the supplement of paper PMC6555819.

One assay has as its system PPARg:RXRa IVT, anti-PPARg (NR concentration 270 nM, RXRa partner concentration 90 nM). Kind of assay: PBM binding z-score (relative to random genomic background probes); higher = stronger binding; sequences stand for … in GC…GCGATTGACAGCGTAGAATGAAGG
An outline of the steps: (§1)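 Antibodies against each partner of ligand-free nuclear receptor dimers (one per run) detected binding on custom Agilent 4×180K protein-binding microarrays after 1 h incubation. The double-stranded probes had 34-nt variable regions carrying direct-repeat seeds, single-nucleotide variants, half-site ablations and random human genomic background sequences. Binding z-scores, from regression-normalized fluorescence, use the random background probes as reference.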
For the sequence CCTTACGGGTCACTGACAGGTTACAGCATTTGGA, the PBM binding z-score stood at 4.02.

Sequence CCAGACAGGTGAAAAGTAACTCAGTCTGGTACGC gave a PBM binding z-score of 0.789. As to ATCTCTAGGTAACCAAGATCAGTGAATGCCGAAC, the PBM binding z-score was determined as 2.67.

For CCTACTGAGCCAAAGGTCATTGATTCCAATGCTC, the PBM binding z-score was determined as 3.91.

In turn, GCGACTGGGGCATCAGAAGGTTACCATAACTTAA showed a PBM binding z-score of 3.39.

In the case of ATCTATAGGTAACCAAGTTCAGTGAATGCCGAAC, the PBM binding z-score came to 1.81. The sequence CCAGACAGGTGAGAAGGCAACTCAGCCTCGATTA came in with a PBM binding z-score of 0.413.

CCAGTCAGGTGAGAAGGTAACTCAGCCTCGATTA gave a PBM binding z-score of 1.02. The same measure, in the same setting: as for TCGACTAGGTTAGTCGGGGCATTCAGCCAACATA, the figure is 2.12; as for CGTCCAAGTTCAACTAAGGTAACGTAAAGCACGC, 1.1; as for AATACAGGGGCACTAGGCCAGAGTAGGTACGAAT, 3.75. The same measure, in the same setting: under CCTGCTAGGTCATGGACAGCTAATCTACAGTATG stands 3.72; under GCTAGTTGGGCAGTAAAAGGTCACACACCGGTCG, 2.09; under TCAGACGGGTGAAGGTAACTCAGGTACGCAGTCG, 0.818. In turn, ATCTCTAGGTACGACTCAGTTCAGTGAAGAACGC gave a PBM binding z-score of 0.456. The sequence GCGACTGGGGCATAGCAGGTTACCATAAGGTTGG displayed a PBM binding z-score of 2.96. The same measure, in the same setting: as for CGTCAAAGTTCAACTAAGGTAACGTAAAGCACGC, the figure is 2.33; as for TCAGACAGGTGAACGTAACTCAGGTACGCAGTCG, 1.55.

The next assay concerns PPARg DBDmut:RXRa IVT, anti-PPARg (DBD mutation: PPARg1 K132A/R137A, NR concentration 270 nM, RXRa partner concentration 90 nM). The description is as above. An outline of the steps: as §1
With GATACAGGGTCAGCTAGAGGCCTGAGTATGGAAA, the PBM binding z-score is -0.274. On the same count and under the same terms, as for CTCGAAAGGTCGTGCTCAGGTGAGCATACCAAAC, the figure is 0.195.

On to CGTCCAAGGTCAAAGGTCAGTGAGGAGATGACGG, for which the PBM binding z-score worked out at 0.435. For GATGCTAGGTCAACTGATGGTCAGCTAAAGCTCG, the PBM binding z-score is -0.0408. As for AGATTGAGGTTATTAAGATCAGGGAATTGCGGTC, the PBM binding z-score stood at 0.654. Still for that read-out and setting: under CGTCCAAGGCCAATGCTAGGTCAGTGAAAGCATT stands -0.963; under GAAACAGGGTCAAGGCCAGAGTACGCGTATTGAT, 1.43; under CCGCCTAGGTCAGGGCCAGTATAGGAGGAACGTT, -1.13. Still for that read-out and setting: under CCGAGTAGGTTAGGGGGCATTCAGGCAACGGTGA stands 4.62; under ACTCGGAGGACAACGGTCAGAGCTACGCCAGTGA, -0.698; under CGTCAAAGTTCAACTAAGGTAACGTACAGCACGC, 0.979. Still for that read-out and setting: under GCGACTGGGGCATCAGCAGGTTACAATAACTTAA stands -0.414; under TCTCGGAAGACACGAAAGGTCAGAGCTCGACATC, 0.544; under TCGAGAAGGTTAGTCGGGGCATTCAGCCAACATA, -0.513. As for AGAATGAGGTTATACGTAGATCAGGGAGGAAAGT, the PBM binding z-score amounted to 1.26. The same measure, in the same setting: under ATATGTAGGTTATCGGGCCATTCAGTTTGCGCAT stands 2.32; under TATACAGGGTAAAAGGCCAGAGTACGAATGTCGA, 1.57; under CCTGCTAGGTAAATGGTCAGCTAAAGCAGCTCGC, -1.23. On the same count and under the same terms, as for TCTAATTGGTCAAAGGTCACACACTCGAAATGCG, the figure is 4.31; as for TCATATAGGTTAATGCTAGGTGAAAGTCCGATCT, 1.41. On the same count and under the same terms, as for TAGCCTAGGTCAGATCGGCCCAGTATACGCTATA, the figure is -0.244; as for CAAACTAGGTAACAGAGGTCAAAGTCCGTGCGTA, 1.9. For the sequence CCTTACGGGTCACTGACAGGTTACAGCATTTGGA, the PBM binding z-score was determined as 0.114. CCAGACAGGTGAAAAGTAACTCAGTCTGGTACGC gave a PBM binding z-score of -0.595. Turning to ATCTCTAGGTAACCAAGATCAGTGAATGCCGAAC, the PBM binding z-score was determined as 0.887. CCTACTGAGCCAAAGGTCATTGATTCCAATGCTC: the PBM binding z-score came to 0.27.

In the case of GCGACTGGGGCATCAGAAGGTTACCATAACTTAA, the PBM binding z-score is 0.195.

As to ATCTATAGGTAACCAAGTTCAGTGAATGCCGAAC, the PBM binding z-score was found to be 0.555.

CCAGACAGGTGAGAAGGCAACTCAGCCTCGATTA came in with a PBM binding z-score of -0.447.

On to CCAGTCAGGTGAGAAGGTAACTCAGCCTCGATTA, for which the PBM binding z-score was -1.66. The same measure, in the same setting: under TCGACTAGGTTAGTCGGGGCATTCAGCCAACATA stands -0.552; under CGTCCAAGTTCAACTAAGGTAACGTAAAGCACGC, 0.262; under AATACAGGGGCACTAGGCCAGAGTAGGTACGAAT, 0.831. Same read-out and setting: as for CCTGCTAGGTCATGGACAGCTAATCTACAGTATG, the figure is 0.434; as for GCTAGTTGGGCAGTAAAAGGTCACACACCGGTCG, -0.128. As for TCAGACGGGTGAAGGTAACTCAGGTACGCAGTCG, the PBM binding z-score is -0.457. Same read-out and setting: as for ATCTCTAGGTACGACTCAGTTCAGTGAAGAACGC, the figure is 0.443; as for GCGACTGGGGCATAGCAGGTTACCATAAGGTTGG, -0.728; as for CGTCAAAGTTCAACTAAGGTAACGTAAAGCACGC, 1.23. TCAGACAGGTGAACGTAACTCAGGTACGCAGTCG came in with a PBM binding z-score of 0.22.
